Assay results reported in PubChem BioAssay AID1159580 (chemical genetic matrix, 2015).
Values joined by “and” are separate entries in the source; they are usually repeats but may differ in a detail not shown here. Equal values may be shown once. About 2,000 (36%) of roughly 5,500 compounds were called active. Roughly 18% stayed inconclusive and do not appear here. Rule as the data show it: active = normalized growth mostly below about 0.91 (no sharp cut-off); inconclusive = no clear call, values can overlap the other calls; inactive = mostly above about 0.92. Some of the results follow.

Experiment: chemical genetic growth profiling, strain panel (AID 1159580);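 also: tested at 20 µM; growth read once vehicle control cultures reached saturation at 30 °C; 1 = growth at the plate median or of vehicle wells; lower values mean less growth of the strain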
Settings: growth OD

Measured: normalized growth

CCCCC1C(=O)N(c2ccccc2)N(c2ccccc2)C1=O
inactive: S. cerevisiae deletion strains, locus YJR075W, strain HOC1, stronger effect = lower value 1 | S. cerevisiae deletion strains, locus YKL009W, strain mrt4, stronger effect = lower value 0.98 | S. cerevisiae deletion strains, locus YKL068W, stronger effect = lower value 0.963 | S. cerevisiae deletion strains, locus YKL085W, strain MDH1 (second series), stronger effect = lower value 0.959 | S. cerevisiae deletion strains, locus YKL085W, strain MDH1, stronger effect = lower value 0.959 | S. cerevisiae deletion strains, locus YKL160W, strain elf1, stronger effect = lower value 1.01 | S. cerevisiae deletion strains, locus YKL190W, strain CNB1, stronger effect = lower value 0.972 | S. cerevisiae deletion strains, locus YKR001C, strain vps1, stronger effect = lower value 0.994 | S. cerevisiae deletion strains, locus YKR026C, strain gcn3, stronger effect = lower value 0.988 | S. cerevisiae deletion strains, locus YKR091W, strain srl3, stronger effect = lower value 0.986 | S. cerevisiae deletion strains, locus YLL001W, strain dnm1, stronger effect = lower value 0.992 | S. cerevisiae deletion strains, locus YLL026W, stronger effect = lower value 0.99 | S. cerevisiae deletion strains, locus YLL041C, strain sdh2, stronger effect = lower value 0.985 | S. cerevisiae deletion strains, locus YLR027C, strain aat2, stronger effect = lower value 0.987 | S. cerevisiae deletion strains, locus YLR039C, strain RIC1, stronger effect = lower value 0.895 | S. cerevisiae deletion strains, locus YLR058C, strain SHM2, stronger effect = lower value 0.987 | S. cerevisiae deletion strains, locus YLR102C, strain apc9, stronger effect = lower value 0.983 | S. cerevisiae deletion strains, locus YLR113W, strain HOG1, stronger effect = lower value 0.899 | S. cerevisiae deletion strains, locus YLR221C, strain rsa3, stronger effect = lower value 1.02 | S. cerevisiae deletion strains, locus YLR258W, strain gsy2, stronger effect = lower value 0.993 | S. cerevisiae deletion strains, locus YLR262C, strain YPT6 (second series), stronger effect = lower value 0.93 | S. cerevisiae deletion strains, locus YLR262C, strain YPT6, stronger effect = lower value 0.893 | S. cerevisiae deletion strains, locus YLR268W, strain sec22, stronger effect = lower value 1.06 | S. cerevisiae deletion strains, locus YLR320W, strain mms22, stronger effect = lower value 1.02 | S. cerevisiae deletion strains, locus YLR330W, strain CHS5, stronger effect = lower value 0.984 | S. cerevisiae deletion strains, locus YLR342W, strain FKS1 (second series), stronger effect = lower value 0.994 | S. cerevisiae deletion strains, locus YLR342W, strain FKS1, stronger effect = lower value 0.978 | S. cerevisiae deletion strains, locus YLR357W, strain rsc2, stronger effect = lower value 1.04 | S. cerevisiae deletion strains, locus YLR370C, strain arc18, stronger effect = lower value 0.973 | S. cerevisiae deletion strains, locus YLR371W, strain rom2, stronger effect = lower value 1 | S. cerevisiae deletion strains, locus YLR384C, strain iki3, stronger effect = lower value 0.996 | S. cerevisiae deletion strains, locus YLR418C, strain cdc73, stronger effect = lower value 0.995 | S. cerevisiae deletion strains, locus YML016C, strain PPZ1, stronger effect = lower value 0.98 | S. cerevisiae deletion strains, locus YML032C, strain rad52, stronger effect = lower value 1.02 | S. cerevisiae deletion strains, locus YML120C, strain ndi1, stronger effect = lower value 0.999 | S. cerevisiae deletion strains, locus YML124C, strain tub3, stronger effect = lower value 0.982 | S. cerevisiae deletion strains, locus YMR058W, strain fet3, stronger effect = lower value 0.993 | S. cerevisiae deletion strains, locus YMR078C, strain ctf18, stronger effect = lower value 0.988 | S. cerevisiae deletion strains, locus YMR125W, strain sto1, stronger effect = lower value 0.989 | S. cerevisiae deletion strains, locus YMR129W, stronger effect = lower value 0.986 | S. cerevisiae deletion strains, locus YMR205C, strain PFK2, stronger effect = lower value 0.989 | S. cerevisiae deletion strains, locus YMR223W, strain ubp8, stronger effect = lower value 0.967 | S. cerevisiae deletion strains, locus YMR231W, strain pep5, stronger effect = lower value 0.996 | S. cerevisiae deletion strains, locus YMR263W, strain SAP30, stronger effect = lower value 0.997 | S. cerevisiae deletion strains, locus YMR307W, strain GAS1, stronger effect = lower value 0.971 | S. cerevisiae deletion strains, locus YNL067W, strain RPL9B, stronger effect = lower value 1.02 | S. cerevisiae deletion strains, locus YNL071W, strain lat1, stronger effect = lower value 0.994 | S. cerevisiae deletion strains, locus YNL128W, strain TEP1, stronger effect = lower value 0.99 | S. cerevisiae deletion strains, locus YNL153C, strain GIM3, stronger effect = lower value 1.04 and 1 | S. cerevisiae deletion strains, locus YNL175C, strain NOP13, stronger effect = lower value 0.971 | S. cerevisiae deletion strains, locus YNL183C, strain NPR1, stronger effect = lower value 0.946 | S. cerevisiae deletion strains, locus YNL197C, strain WHI3, stronger effect = lower value 0.976 | S. cerevisiae deletion strains, locus YNL209W, strain ssb2, stronger effect = lower value 1 | S. cerevisiae deletion strains, locus YNL224C, strain SQS1, stronger effect = lower value 0.972 | S. cerevisiae deletion strains, locus YNL233W, strain BNI4, stronger effect = lower value 1.04 | S. cerevisiae deletion strains, locus YNL248C, strain rpa49, stronger effect = lower value 1.03 | S. cerevisiae deletion strains, locus YNL250W, strain rad50, stronger effect = lower value 0.972 | S. cerevisiae deletion strains, locus YNL271C, strain bni1, stronger effect = lower value 0.979 | S. cerevisiae deletion strains, locus YNL298W, strain CLA4, stronger effect = lower value 0.998 | S. cerevisiae deletion strains, locus YNL307C, strain MCK1, stronger effect = lower value 1.01 | S. cerevisiae deletion strains, locus YNL322C, strain KRE1 (second series), stronger effect = lower value 0.982 | S. cerevisiae deletion strains, locus YNL322C, strain KRE1, stronger effect = lower value 0.973 | S. cerevisiae deletion strains, locus YNR049C, strain mso1, stronger effect = lower value 0.985 | S. cerevisiae deletion strains, locus YNR052C, strain pop2, stronger effect = lower value 0.999 | S. cerevisiae deletion strains, locus YOL006C, strain TOP1, stronger effect = lower value 1.05 | S. cerevisiae deletion strains, locus YOL012C, strain htz1 0.887 | S. cerevisiae deletion strains, locus YOL147C, strain pex11, stronger effect = lower value 0.993 | S. cerevisiae deletion strains, locus YOR001W, strain rrp6, stronger effect = lower value 0.99 | S. cerevisiae deletion strains, locus YOR061W, strain CKA2, stronger effect = lower value 0.977 | S. cerevisiae deletion strains, locus YOR069W, strain VPS5, stronger effect = lower value 0.984 | S. cerevisiae deletion strains, locus YOR070C, strain gyp1, stronger effect = lower value 0.999 | S. cerevisiae deletion strains, locus YOR080W, strain dia2, stronger effect = lower value 0.987 | S. cerevisiae deletion strains, locus YOR083W, strain WHI5 (second series), stronger effect = lower value 0.994 | S. cerevisiae deletion strains, locus YOR083W, strain WHI5, stronger effect = lower value 1.02 | S. cerevisiae deletion strains, locus YOR106W, strain vam3, stronger effect = lower value 1.03 | S. cerevisiae deletion strains, locus YOR136W, strain idh2, stronger effect = lower value 0.982 | S. cerevisiae deletion strains, locus YOR144C, strain elg1, stronger effect = lower value 0.985 | S. cerevisiae deletion strains, locus YOR184W, strain ser1, stronger effect = lower value 1 | S. cerevisiae deletion strains, locus YOR231W, strain MKK1, stronger effect = lower value 0.933 | S. cerevisiae deletion strains, locus YOR265W, strain rbl2, stronger effect = lower value 0.988 | S. cerevisiae deletion strains, locus YOR270C, strain vph1, stronger effect = lower value 1.02 | S. cerevisiae deletion strains, locus YOR290C, strain snf2, stronger effect = lower value 1.02 | S. cerevisiae deletion strains, locus YOR316C, strain cot1, stronger effect = lower value 0.986 | S. cerevisiae deletion strains, locus YPL051W, strain arl3, stronger effect = lower value 0.992 | S. cerevisiae deletion strains, locus YPL055C, strain LGE1, stronger effect = lower value 1 and 0.997 | S. cerevisiae deletion strains, locus YPL078C, strain atp4, stronger effect = lower value 1.02 | S. cerevisiae deletion strains, locus YPL106C, strain sse1, stronger effect = lower value 1.01 | S. cerevisiae deletion strains, locus YPL240C, strain hsp82, stronger effect = lower value 0.994 | S. cerevisiae deletion strains, locus YPL241C, strain CIN2, stronger effect = lower value 0.981 and 1 | S. cerevisiae deletion strains, locus YPL256C, strain CLN2, stronger effect = lower value 0.914 | S. cerevisiae deletion strains, locus YPR119W, strain clb2, stronger effect = lower value 0.977 | S. cerevisiae deletion strains, locus YPR141C, strain kar3, stronger effect = lower value 0.961 | S. cerevisiae deletion strains, locus YPR163C, strain tif3, stronger effect = lower value 1 | S. cerevisiae deletion strains, locus YPR167C, strain met16, stronger effect = lower value 0.993 | S. cerevisiae deletion strains, strain wtn01, stronger effect = lower value 1.02 | S. cerevisiae strains, strain wild type, stronger effect = lower value 0.984
